Bioassay records as filed in PubChem BioAssay.
In the library only some 7.3% were active in any assay of this set; here they are far more common.
HCV inhibitor: blocks hepatitis C virus. AID 651820. Huh7.5.1 HCVcc-Cre infection, luciferase reporter, 44 h. 340,000 tested, 3.4% active. Potency, µM (series often up to 41.8 µM), without a hit: at the highest dose activity change, negative = inhibition, actives largely listed as inhibitors; active = well fitted inhibition curve with a large enough effect; inconclusive = small, poorly fitted or top-dose-only effect, or another doubt; inactive = no such curve, though single readings can be large or run the other way; note: potency is the fitted concentration of half-maximal effect
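Seed cells (1,000/well) for 4 h; treat with compound and infect with HCVcc-Cre, moi about 0.5. Incubate 44 h, then detect luciferase activity.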
FMDV antiviral: antivirals against foot and mouth disease virus; FMDV antiviral cell-based qHTS; Potency, µM (series often up to 57.9 µM), for the others: at the top dose activity change, negative = inhibition, actives largely listed as inhibitors; 410,000 tested, 1.2% active; calls by dose curve; tested in HEK293T cells; note: read-out not given here; potency is the fitted concentration of half-maximal effect; nearly all actives have a fitted effect of over 45% in size
Vaccinia Venus: vaccinia inhibition (Venus reporter). 330,000 tested, 0.46% active. AID 720580. Potency, µM (series often up to 36.5 µM), inactives show at the highest dose activity change, negative = inhibition, most hits filed as inhibitors. Vaccinia virus Venus reporter expression, fluorescence; calls by dose curve; tested in A549 cells; note: potency is the fitted concentration of half-maximal effect; nearly all actives have a fitted effect of over 30% in size
HCMV inh: blocks human cytomegalovirus replication | activity change, negative = inhibition, % at 57.5 µM | HFF cells, HCMV-luciferase reporter, 72 h; hits give low values | 410,000 tested, 4.5% active; in the data active = activity change below about -60%; inconclusive = no clear call, values can overlap the other calls; inactive = above about -39%
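Human foreskin fibroblasts infected with luciferase-reporter HCMV at MOI 1 PFU/cell, compounds at two doses. Luciferase measured 72 h post infection; normalized to buffer-only basal and Salinomycin (10uM) controls.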
Vaccinia mCherry: vaccinia inhibition (mCherry reporter). Vaccinia virus mCherry reporter infection, fluorescence. Potency, µM (doses to about 36.5 µM), for inactives: top-dose activity change, negative = inhibition, usual class: inhibitors. 310,000 tested, 0.63% active; calls by dose curve; tested in A549 cells; note: potency is the fitted concentration of half-maximal effect; nearly all actives have a fitted effect of over 35% in size
Starred values were filed as active, the others as inactive; [ ] = another dose, or the depositor's remark. % is set by controls: 0 for no effect and ±100 for the full control effect.

For CC1=C(CC(=O)c2ccc(Cl)cc2)C(=O)c2ccccc2C1=O the results were HCV inhibitor 4.5µM*, FMDV antiviral 4% and HCMV inh -22.
COc1ccccc1N1CCN(c2nc(C)nc3c2oc2ccccc23)CC1 was read as HCV inhibitor 3.5µM*, FMDV antiviral 28µM* and HCMV inh -82*.
For CS(=O)(=O)Nc1ccccc1C(=O)Nc1ccccc1Cl the results were HCV inhibitor 8%, FMDV antiviral -3%, Vaccinia Venus -3%, HCMV inh 33 and Vaccinia mCherry -18%.
For CN1/C(=C\C(=O)C(F)F)C(C)(C)c2ccccc21 the results were HCV inhibitor 16%, FMDV antiviral inconclusive, Vaccinia Venus -14% and HCMV inh 10.
For O=C(c1ccc(Cl)cc1)N1CCN(c2ccnc3cc(Cl)ccc23)CC1 the results were HCV inhibitor inconclusive, FMDV antiviral 28µM*, Vaccinia Venus -29%, HCMV inh inconclusive and Vaccinia mCherry inconclusive.
Cc1ccc2[nH]c(=O)c3cc(C(=O)N(C)c4ccc(C)c(C)c4)sc3c2c1 was read as HCV inhibitor -26%, FMDV antiviral inconclusive and HCMV inh -61*.
For O=C(NCc1cccs1)O[C@H]1CC[C@@]23CCCN2C(=O)CCC[C@H]3[C@H]1Cc1ccccc1 the results were HCMV inh -14.
For CC1=NOC(=O)/C1=C/c1ccc(O)cc1 the results were HCV inhibitor 10%, FMDV antiviral -10%, Vaccinia Venus -6%, HCMV inh -12 and Vaccinia mCherry -18%.
`COc1cc(/C=C2/C=Cc3ccccc32)ccc1N(C)C` gave Vaccinia Venus -8% and Vaccinia mCherry -11%.
O=C(COc1ccccc1Cl)Nc1nc(-c2ccncc2)cs1 was read as HCV inhibitor 22µM*, FMDV antiviral inconclusive, Vaccinia Venus -11%, HCMV inh 8 and Vaccinia mCherry -21%.
`COc1ccc(C(=O)NNC(=O)c2ccc(C(C)(C)C)cc2)cc1` gave HCV inhibitor -1%, FMDV antiviral 6%, Vaccinia Venus -5%, HCMV inh -4 and Vaccinia mCherry inactive.
For Cc1cc(C(N)=O)c2ccccc2n1 the results were HCV inhibitor 6%, Vaccinia Venus 0%, HCMV inh -16 and Vaccinia mCherry -9%.
`CCC1CN(CC(=O)NCc2cc(C)n(C)n2)Cc2cc(OC)ccc2O1` (stereo unspecified) gave FMDV antiviral 12%, Vaccinia Venus -3% and Vaccinia mCherry -11%.
Screening O=C1c2ccccc2NC(c2cn[nH]c2-c2ccc(Cl)cc2)N1O (stereo unspecified) returned HCV inhibitor inconclusive, FMDV antiviral 14µM*, Vaccinia Venus -18%, HCMV inh -39 and Vaccinia mCherry inconclusive.
Screening O=C(NCc1ccc(F)cc1)[C@@H]1[C@@H](CO)[C@@H]2Cn3c(cccc3=O)[C@H]1N2CC1CCCC1 returned HCMV inh -2.
Screening CCN1CCN(C(=O)c2cc(COc3c(C)cccc3C)on2)CC1 returned HCV inhibitor 13%, FMDV antiviral 17%, Vaccinia Venus -12%, HCMV inh -27 and Vaccinia mCherry inactive.
For O=C(Nc1ccc(N2CCN(C(=O)c3ccccc3)CC2)cc1)c1ccc(Br)o1 the results were HCV inhibitor inconclusive, FMDV antiviral 0%, Vaccinia Venus -29% and HCMV inh -25.
For CCOC(=O)c1c(C)oc2nc(C)nc(NCc3ccc(F)cc3)c12 the results were FMDV antiviral -20%, Vaccinia Venus -12%, HCMV inh -11 and Vaccinia mCherry -9%.
O=C(Nc1ccc(-c2cn3ccsc3n2)cc1)C1COc2ccccc2O1 (stereo unspecified) was read as HCV inhibitor 14µM*, FMDV antiviral inconclusive, Vaccinia Venus inconclusive, HCMV inh -23 and Vaccinia mCherry inconclusive.
For CN1/C(=C\C(=O)COC(=O)C2COc3ccccc3O2)C(C)(C)c2ccccc21 (stereo unspecified) the results were HCV inhibitor 2%, FMDV antiviral -10%, Vaccinia Venus 5% and Vaccinia mCherry -8%.
Cc1ccc(NC(=O)c2ccco2)c(NC(=O)c2cccs2)c1 was read as HCV inhibitor 11µM*, Vaccinia Venus -18%, HCMV inh 15 and Vaccinia mCherry inactive.
Screening O=C(/C=C/c1ccco1)Nc1nc(-c2ccc(F)c(F)c2)cs1 returned HCV inhibitor 10µM* and FMDV antiviral 35µM*.
Screening COc1ccc(NC(=O)Cn2nnc(-c3ccccc3NC(=O)c3cccs3)n2)cc1 returned HCV inhibitor inconclusive, FMDV antiviral -18%, Vaccinia Venus inconclusive and HCMV inh -27.
For CC1(C(=O)Nc2ccccc2)Cc2c(-c3ccc4c(c3)OCO4)ccnc2O1 (stereo unspecified) the results were FMDV antiviral 10%, Vaccinia Venus -16%, HCMV inh -23 and Vaccinia mCherry 10%.
COc1ccc(NC(=O)N(C)[C@H]2C[C@H]3c4[nH]c5ccc(-c6ccc(OC)cc6)cc5c4CCN3C(=O)[C@H]2[C@H](C)O)cc1 was read as FMDV antiviral -23%, Vaccinia Venus inconclusive, HCMV inh -68* and Vaccinia mCherry -27%.
Screening CCc1ccc2c(c1)NC(=O)C2(C)Cc1cccc(F)c1 (stereo unspecified) returned FMDV antiviral -2%, Vaccinia Venus -10%, HCMV inh inconclusive and Vaccinia mCherry 10%.
Screening CC1CN(C(=O)c2scc3c2OCCO3)CC(C)O1 (stereo unspecified) returned HCV inhibitor 8%, FMDV antiviral -10%, Vaccinia Venus -13%, HCMV inh 41 and Vaccinia mCherry -15%.
`COC(OC)c1ccnc(-c2ccc(OC(=O)c3ccccc3)cc2)n1` gave HCV inhibitor -2%, FMDV antiviral -23%, Vaccinia Venus -12%, HCMV inh 30 and Vaccinia mCherry -2%.
CC(C)(C)OC(=O)N1C[C@@]23C[C@H](c4cccc(F)c4)[C@@H](C[C@@H]2S1(=O)=O)O3 was read as HCMV inh 5.
For CCOc1cc(C2c3c(n[nH]c3C)C(=O)N2c2ccc(Br)cc2)ccc1O (stereo unspecified) the results were HCV inhibitor 25µM*, FMDV antiviral -1%, Vaccinia Venus -3%, HCMV inh inconclusive and Vaccinia mCherry -6%.
Screening COc1cc(OC)cc(C(=O)O/N=C(\N)c2cccc(C)c2)c1 returned HCV inhibitor 11µM*, FMDV antiviral 25% and HCMV inh 46.
For Cc1cc(O)cc2c1C1CCC3(C)C(O)CCC3C1C=C2 (stereo unspecified) the results were HCV inhibitor inconclusive, FMDV antiviral -8%, Vaccinia Venus inconclusive, HCMV inh 55 and Vaccinia mCherry 4.5µM*.
For Cc1ccc(O)c(CNCCNCc2cc(C)ccc2O)c1 the results were HCV inhibitor inconclusive, FMDV antiviral -20%, Vaccinia Venus -10%, HCMV inh -67* and Vaccinia mCherry inconclusive.
